The list is not random: actives were taken first. Their share in the collection is about 4.1%.
DAX1 inh-1: DAX1 (NR0B1) inhibitors, primary screen, cell-based, HEK293, Gal4-DAX1, luciferase luminescence. 340,000 tested, 0.99% active. Nuclear receptor subfamily 0 group B member 1 (Homo sapiens), P51843. AID 504766, 2011. HEK293 Gal4-DAX1 luciferase reporter. inhibition, % at 6.75 µM;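 active = inhibition above the mean over all tested compounds plus 3 SD, cut at about 4.2% in these data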;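 also: 0% = DAX1-transfected cells with DMSO and 100% = empty-vector control cells with DMSO; inhibition shows as a rise in luminescence from relieved DAX1 repression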
Target sequence (P51843 207-470 limits assumed): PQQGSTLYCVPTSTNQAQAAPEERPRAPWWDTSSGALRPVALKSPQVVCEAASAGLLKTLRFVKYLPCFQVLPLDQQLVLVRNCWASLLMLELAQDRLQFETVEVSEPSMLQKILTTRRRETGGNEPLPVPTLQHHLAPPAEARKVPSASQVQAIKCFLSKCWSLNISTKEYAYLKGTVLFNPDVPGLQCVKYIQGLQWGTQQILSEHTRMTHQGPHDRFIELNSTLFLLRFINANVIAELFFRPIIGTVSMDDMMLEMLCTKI
DAX1 inh-2: DAX1 (NR0B1) inhibitors on StAR promoter, primary screen, cell-based, luminescence, SF-1 (NR5A1), full-length DAX-1; 370,000 tested, 1.1% active; inhibition, % at 6.8 µM; HEK293T StAR-luciferase reporter, SF-1/DAX-1 repression relief;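 active = inhibition above the mean over all tested compounds plus 3 SD, cut at about 3.6% in these data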;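 also: 0% = DAX-1 cells with DMSO and 100% = cells lacking DAX-1 with DMSO; higher inhibition means more luminescence from relief of DAX-1 repression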
ssDAF-12 act: S. stercoralis DAF-12 nuclear receptor activators, primary screen, cell-based, luminescence, HEK293, GRIP1 co-expression, lit1-tk-luc. Nuclear hormone receptor DAF-12 (Strongyloides stercoralis). HEK293 ssDAF-12/GRIP1 lit1-tk-luc reporter; % of 3 µM dafachronic acid response. activation, % at 6.8 µM. 370,000 tested, 1% active. AID 652126, 2013;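 active = activation above the mean over all tested compounds plus 3 SD, cut at about 0.9% in these data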;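 also: 0% = DMSO-only wells and 100% = 3 µM delta7-dafachronic acid wells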
hgDAF-12 ag: H. glycines DAF-12 receptor agonists, primary screen, cell-based, luminescence, HEK293, GAL4 fusion, UAS-luciferase. Nuclear hormone receptor DAF-12 (Heterodera glycines), GAL4 fusion. HEK293 GAL4-hgDAF12 UAS-luciferase reporter, agonist luminescence; normalized to butyrate control. activation, % at 6.8 µM. 370,000 tested, 1.8% active. AID 687014, 2013;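 active = activation above a cutoff set at the mean of all screened compounds plus 3 SD, cut at about 10% in these data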;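 also: 0% = DMSO wells and 100% = sodium butyrate wells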
hcDAF12 agonist: H. contortus DAF-12 nuclear receptor activators, primary screen, cell-based, luminescence, HEK293, lit1-tk-luc reporter. 370,000 tested, 1.4% active. activation, % at 6.8 µM. HEK293 hcDAF-12 lit1-tk-luc reporter; 0% DMSO, 100% Δ7-dafachronic acid. AID 652067, 2013;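 active = activation above the mean of all tested compounds plus 3 SD, cut at about 5.5% in these data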;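 also: 100% = response to 3 µM Δ7-dafachronic acid high control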
* = called active by the depositor; · = no result given; ! = not confirmed by another sample.

SMILES | DAX1 inh-1 | DAX1 inh-2 | ssDAF-12 act | hgDAF-12 ag | hcDAF12 agonist
O=C(N/N=C/c1cccs1)c1ccccn1 | 2 | 3 | 0 | 12* | 5
Cc1cccc(NC(=O)NCCN2C(=O)C3C4C=CC(C4)C3C2=O)c1 (centres undefined) | 3 | 1 | -1 | 11* | 0
COC(=O)C1=C(C)N(CC(C)C)C(=S)NC1c1cccc(F)c1 (centres undefined) | · | -2 | 1.0* | -1 | 1
C=CC[C@]1(O)C(=O)N(c2ccccc2)c2ccccc21 | · | 1 | -1 | 1 | -2
COc1ccc(OC)c(N=c2oc3cc(O)ccc3cc2C(N)=O)c1 | 0 | -1 | -2 | 1 | -1
Cc1ccc(Cn2c(/C=C/c3ccco3)nc3ccccc32)cc1 | 0 | 0 | -1 | 5 | 6.3*
Cc1csc(Sc2ccc(C(=O)OCC(=O)Nc3ccc(F)cc3[N+](=O)[O-])cc2[N+](=O)[O-])n1 | 6.5* | 0 | 0 | 1 | 2
COc1cc(/C=N/N2CCOCC2)ccc1OCc1ccc(Cl)cc1 | 1 | 3 | -1 | 10 | 3
Cn1c(=O)c2nc(-c3ccccc3)c(-c3ccccc3)nc2n(C)c1=O | 4.5* | 0 | -1 | -1 | 0
C[N+](C)(C)CCOC(=O)CCC(=O)OCC[N+](C)(C)C | 0 | 1 | -1 | 11*! | -1
O=C(CCc1ccccc1)N[C@H]1[C@H](OC(=O)c2ccc3ccccc3n2)CCC[C@@]12C(=O)N(Cc1ccccc1)c1ccccc12 | · | 0 | -1 | 1 | -1
O=C(Nc1ccc(F)cc1)N[C@@H]1C[C@@H]2O[C@H](CO)CC[C@@H]2O[C@@H]1CCc1ccc(C2=CCCC2)cc1 | · | -1 | -2 | 0 | 0
CCN(CC)c1ccc(NC(=S)NCC2CCCO2)cc1 (centres undefined) | 0 | 4.4* | -1 | 8 | 2
COc1ccc(NC(=O)c2ccccc2C)cc1 | 6.3* | 2 | 0 | 6 | 2
Cc1cc(N2CCCN(C)CC2)n2nc(C)nc2n1 | · | 0 | -1 | 3 | -1
COc1ccc(S(=O)(=O)N2CCCc3nc(-c4ccc(F)cc4)ccc32)cc1 | · | 0 | -1 | 0 | 0
O=C1CSc2ccc(C(=O)N3CCCC(C(=O)N4CCCCC4)C3)cc2N1 (centres undefined) | · | -1 | 0 | 4 | 0
COc1cccc(N/C=C/C(=O)c2ccc(OC)c(OC)c2)c1 | 2 | 0 | -1 | 2 | -2
CCOC(=O)N/N=C/c1ccc(F)cc1F | 0 | 0 | 1.0* | 4 | 1
Cc1ccc(-c2cccc(=O)o2)cc1 | · | -1 | -1 | 3 | -1
CNc1cccc(-c2ccccc2C(C)=O)n1 | · | 0 | -1 | 0 | 0
S=C(NCc1ccccn1)Nc1ccccc1Cl | 1 | 1 | -1 | 2 | 5.6*
S=C(N/N=C/c1cccs1)NC1CC2CCC1C2 (centres undefined) | · | 0 | -1 | 11* | -1
CCOc1ccc(-n2c(SCc3ccc(C#N)cc3)nnc2-c2ccco2)cc1 | · | -1 | -1 | 0 | -2
COc1ccc(C(=O)CSc2nnc(-c3ccccn3)n2-c2ccccc2)cc1 | · | -1 | -2 | 0 | -2
O=C(NCc1cccs1)c1nc(-c2cccs2)no1 | 4.3* | 1 | -1 | 2 | 1
CCn1c(SCC(=O)Nc2ccc3c(c2)OCO3)nnc1C1CC1 | 4.9* | 0 | 0 | 2 | 0
Cc1ccc(-c2nc3ccc(Cl)cn3c2Cc2ccsc2)cc1 | · | 4.2* | 0 | 13* | 3
COc1ccc(C(=O)OCC(=O)c2c[nH]c3ccccc23)c(OC)c1 | 0 | -2 | 1.7* | 7 | 5
O=C(NC(=O)c1ccccc1O)c1ccc2c(c1)CCO2 | -2 | 2 | 1.0* | 12* | 4

Compound activity (PubChem BioAssay)
